The campaign covered roughly 310,000 compounds. About 14,000 (4.5%) showed an effect of 50% or more. The effect is printed as a negative number. This excerpt belongs to a sample that is enriched for strong results.
target: human ether-à-go-go-related gene (hERG) potassium channel (human, UniProt Q12809); test: primary screen, population patch clamp on CHO cells stably expressing hERG; higher = less effect of the substance
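Further: peak tail current of the secondary pulse compared with the same well before compound.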

human ether-à-go-go-related gene (hERG) potassium channel, sequence (Q12809 whole entry, looked up): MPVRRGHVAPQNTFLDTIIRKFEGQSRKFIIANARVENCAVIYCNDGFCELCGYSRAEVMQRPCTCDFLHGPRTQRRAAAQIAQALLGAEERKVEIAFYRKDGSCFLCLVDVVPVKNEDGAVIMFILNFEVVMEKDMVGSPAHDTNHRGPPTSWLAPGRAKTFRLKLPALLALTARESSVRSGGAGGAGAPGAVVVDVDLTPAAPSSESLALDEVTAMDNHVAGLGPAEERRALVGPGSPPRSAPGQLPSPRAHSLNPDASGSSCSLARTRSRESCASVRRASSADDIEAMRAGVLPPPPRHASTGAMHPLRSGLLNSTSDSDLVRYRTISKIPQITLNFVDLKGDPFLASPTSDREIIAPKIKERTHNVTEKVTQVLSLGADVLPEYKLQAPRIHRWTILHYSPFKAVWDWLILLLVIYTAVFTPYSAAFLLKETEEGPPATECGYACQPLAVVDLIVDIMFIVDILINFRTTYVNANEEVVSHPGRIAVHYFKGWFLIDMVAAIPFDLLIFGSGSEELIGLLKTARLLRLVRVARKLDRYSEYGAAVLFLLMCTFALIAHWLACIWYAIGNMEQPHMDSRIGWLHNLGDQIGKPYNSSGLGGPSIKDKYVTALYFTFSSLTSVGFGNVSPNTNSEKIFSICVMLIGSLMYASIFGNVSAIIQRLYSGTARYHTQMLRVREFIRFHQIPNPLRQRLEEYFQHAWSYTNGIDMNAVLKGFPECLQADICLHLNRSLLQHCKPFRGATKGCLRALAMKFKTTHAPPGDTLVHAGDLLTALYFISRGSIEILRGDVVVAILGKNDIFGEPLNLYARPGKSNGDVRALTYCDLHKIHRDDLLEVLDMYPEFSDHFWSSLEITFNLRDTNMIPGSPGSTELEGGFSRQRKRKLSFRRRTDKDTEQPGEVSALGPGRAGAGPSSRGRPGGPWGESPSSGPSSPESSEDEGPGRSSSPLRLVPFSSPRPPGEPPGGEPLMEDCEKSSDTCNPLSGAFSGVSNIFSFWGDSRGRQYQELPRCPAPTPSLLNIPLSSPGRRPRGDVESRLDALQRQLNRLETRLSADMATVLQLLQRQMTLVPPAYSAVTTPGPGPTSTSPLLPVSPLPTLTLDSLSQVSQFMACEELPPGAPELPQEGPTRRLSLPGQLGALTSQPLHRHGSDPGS

SMILES	hERG current change (%, negative = inhibition) at 10uM
O=P(Oc1ccccc1)(Oc1ccccc1)c1ccccc1	-21.8%
CN(C)S(=O)(=O)c1ccc(S(=O)(=O)N2CCN(CCC#N)CC2)cc1	-1.43%
Cc1sc2nc(C3CCCCC3)nc(SCC(=O)N3CC(=O)Nc4ccccc43)c2c1C	52.8%
COc1ccc(C2N(Cc3ccccc3)CCN2Cc2ccccc2)cc1[N+](=O)[O-]	-29.9%
CCOc1cc(CNCCc2ccc(S(N)(=O)=O)cc2)cc(Cl)c1OCc1ccccc1.Cl	-70.7%
C/C(CC(=O)NC(C)C)=N\NC(=O)C(c1ccccc1)c1ccccc1	9.95%
Cc1cc(C)n2nc(SCc3nnc(SCc4ccccc4Cl)s3)nc2n1	9.19%
CCOC(=O)CCNC(=O)N1CCCC(N(C)CCc2ccccc2)C1 (stereo not drawn)	-49.4%
CCOC(=O)c1c([N+](=O)[O-])c(C)[nH]c(=O)c1C#N	21.1%
CCOc1ccc(S(=O)(=O)N2CCN(CC)CC2)cc1NC(=O)c1ccccc1F	-16.6%
Fc1ccc(NC(=S)N/N=C/c2ccc(F)c(F)c2)c(F)c1	13%
Cc1c(C(=O)NC2CCCCC2)sc2ncnc(N3CCN(c4ccccc4)CC3)c12	13.7%
O=C(N/N=C/c1ccc(Br)cc1)c1cc[n+](Cc2ccccc2)cc1.[Cl-]	-10.7%
CCCCN(C)C(=S)Nc1ccc2nc3n(c(=O)c2c1)CCCCC3	-81.2%
CCOc1cccc(C(=O)Nc2ccccc2N2CCN(C(=O)C(C)C)CC2)c1	-70%
CCN1CCc2nc3ccccc3c(C(=O)Nc3ccc(C#N)cc3)c2C1	-71%
CC(=O)Nc1cccc(N/C(N)=N/c2nc(C)cc(C)n2)c1	4.87%
Cc1cccn2cc(CCNS(=O)(=O)c3ccc([N+](=O)[O-])cc3)nc12	-22.7%
CCOC(=O)c1ccc(N=c2sc(C(=O)OC)cc(=O)n2CCCN2CCOCC2)cc1.Cl	-16.9%
COCCN1Cc2cccc(C(=O)N3CCN(c4cc(C)ccc4C)CC3)c2C1=O	-16.5%
Cc1cc(N2CCN(c3ccc(C(F)(F)F)cc3[N+](=O)[O-])CC2)c2ccccc2n1	-88.9%
COc1cccc(N(C(=O)c2sc(C)nc2C)C(C(=O)NCC2CCCO2)c2ccccc2)c1 (stereo not drawn)	-8.87%
Cc1ccc(CN2CCN(CCCn3cccn3)CC2CCO)cc1 (stereo not drawn)	-66.9%

SMILES	hERG current change (%, negative = inhibition) at 10uM
Cc1ccc(N(CC(=O)NCCSc2nc3ccccc3s2)S(=O)(=O)c2ccccc2)c(C)c1	-42.1%
O=C(Nc1ccccc1N1CCCC1)c1cccnc1	-0.385%
COc1ccc(CCNC(=S)NC2CCN(Cc3ccccc3)CC2)cc1OC	-39.1%
COc1ccc(C(=O)N(CCc2ccccc2)Cc2cccs2)c(OC)c1	-15.9%
Nc1ccc(O)cc1C(=O)OCC(=O)c1ccc(C2CCCCC2)cc1	8.51%
CCOc1ccc(NC(=O)CSc2nc(=O)n(CCCN3CCOCC3)c3c2CCC3)cc1	-24.1%
CN1CCc2c(C#N)c(N3CCOCC3)nc(NCC3CCCO3)c2C1 (stereo not drawn)	11.5%
Br.COc1ccc(C(=O)Cn2c(=N)n(C)c3ccccc32)cc1	-28.8%
CC(C)c1ccc(N(C)C(=O)Cc2c(C(=O)O)n(C)c3ccccc23)cc1	0.167%
Cc1ccc(C(=O)N/C(=C\c2sccc2C)C(=O)NCc2ccncc2)cc1	-30.5%
COC(=O)c1c(SCc2ccc(C#N)cc2)nc(=O)[nH]c1C	-76.9%
CCOC(=O)C1CCN(C2CC(=O)N(c3cccc(Cl)c3)C2=O)CC1 (stereo not drawn)	-12%
O=C(O)C1C2C=CC(C2)C1C(=O)Nc1cccc(C(F)(F)F)c1 (stereo not drawn)	8.95%
Cc1ccc2c(c1)[C@@H]1CN(C)CC[C@@H]1N2S(=O)(=O)c1ccc([N+](=O)[O-])cc1.Cl	-75%
CCNC(=O)NC(=O)CSc1nc2ccccc2n1CC(C)C	-4.02%
COc1ccc(OC)c2c1C(=O)C(Cl)=C(Cl)C2=O	13.4%
O=C(C1CCCN(S(=O)(=O)c2ccc(Br)s2)C1)N1CCCCCC1 (stereo not drawn)	-11.8%
COc1ccc(/C=C(\NC(=O)c2ccccc2)C(=O)NCCN2CCOCC2)cc1OC	23%
CC(SC#N)C(=O)C12CC3CC(CC(C3)C1)C2 (stereo not drawn)	-8.99%
CCCCN(C)C1=Nc2cccc3cccc1c23	-72%
CCc1ccc(S(=O)(=O)NC2CC(C)(C)NC(C)(C)C2)cc1	5.09%
CN(C)c1ccc(/C=N/n2c(C3CCCCC3)n[nH]c2=S)cc1	20%
CC12CCC(=O)N1C(C(=O)OCC(=O)Nc1cccc(S(=O)(=O)N3CCCCCC3)c1)CS2 (stereo not drawn)	-86.8%

SMILES	hERG current change (%, negative = inhibition) at 10uM
COc1ccc(S(=O)(=O)N2CCOCC2)cc1NC(=O)CSc1ccc(F)cc1	-42.6%
CN(CCN1CCOCC1)C(=O)CC1C(=O)NCCN1Cc1ccccc1F (stereo not drawn)	12%
CC(C)OCC(O)CN1CCN(CCN2C(=O)c3cccc4cccc(c34)C2=O)CC1.Cl (stereo not drawn)	-51.7%
CC1CCCN(CC(O)COc2ccc(-c3ccccc3)cc2)C1 (stereo not drawn)	-73.4%
CCc1cc(=O)oc2cc(C)cc(OCC(=O)NC(Cc3ccc(Cl)cc3)C(=O)O)c12 (stereo not drawn)	-9.21%
CC(C)C(=O)N1CCN(c2ccc(NC(=O)c3cccs3)cc2Cl)CC1	-14.7%
O=C(C[n+]1ccc(C(=O)NCc2ccccc2)cc1)c1ccc(Cl)cc1.[Br-]	-71.3%
CC(=O)Nc1nonc1-c1nc2ccccc2n1Cc1ccccc1	13.2%
O=C(Nc1ccc(Br)cc1)N1CCCC(O)C1 (stereo not drawn)	6.54%
O=C(CN1CCN(S(=O)(=O)c2ccccc2)CC1)Nc1ccccc1C(=O)NC1CC1	-27.1%
CCOc1ccc(NC(=O)c2ccccc2CO)cc1	16.2%
Cc1ccc(S(=O)(=O)Nc2ccc(-n3c(C)nc4ccccc4c3=O)cc2)cc1	-49.4%
COC(=O)CNC(=O)C1CCN(S(=O)(=O)c2cnc[nH]2)CC1	-1.84%
O=C(Cn1ncc2c(=O)oc3ccccc3c21)NCCC1=CCCCC1	-3.92%
CCN(CC(=O)Nc1ccc(NC(C)=O)cc1)C(=O)c1cccc(-n2cccc2)c1	0.603%
CSc1nc(NCc2ccccc2)c2c3c(sc2n1)CN(C)CC3	-78%
CCN(CC)CCNCC(=O)Nc1ccc(Oc2ccccc2)cc1	-70.5%
Cc1ccc(-c2cc(C(=O)NCCCN3CCOCC3)c3ccccc3n2)cc1C	0.698%
NC(=O)c1nn(Cc2ccccc2)c(=O)c2ccccc12	4.12%
CCN1CCN(C(=O)c2ccc3c(c2)N(Cc2ccc(F)cc2)C(=O)c2ccccc2S3=O)CC1 (stereo not drawn)	-9.09%
Cc1ccc2[nH]c(=O)c(CN(CCc3ccccc3)Cc3nnnn3CC3CCCO3)cc2c1 (stereo not drawn)	-16%
OCCOCCn1c(CCNc2nc(-c3ccc(Cl)cc3)cs2)nc2cc(Cl)c(Cl)cc21	3.83%
COc1ccc2sc(N(CCCN(C)C)C(=O)c3ccc(S(=O)(=O)N(C)Cc4ccccc4)cc3)nc2c1.Cl	-16.4%

SMILES	hERG current change (%, negative = inhibition) at 10uM
O=C(CCn1c(=S)oc2ccccc21)N1CCCCC1	-7.1%
Cc1ccccc1C(=O)N1CCN=C1SCc1ccc([N+](=O)[O-])cc1	-63.6%
Cl.c1ccc(CN2C3=NCCCN3c3ccccc32)cc1	-57.5%
COCCn1c(SCC(=O)N(C(C)C)C(C)C)nnc1-c1cc2ccccc2cc1O	-15.8%
CC(=O)Nc1ccc(NC(=O)c2ccc(COc3ccccc3Br)o2)cc1	17.1%
CCc1ccc(NC(=O)CCS(=O)(=O)c2ccc(Cl)cc2)cc1	6.96%
Cn1nc(C(=O)N2CCCCC2)c2c1-c1ccccc1S(=O)(=O)C2	14.7%
Cc1nn(Cc2c(Cl)cccc2Cl)c(C)c1NC(=O)CCCn1nc([N+](=O)[O-])c(Cl)c1C	-19.6%
Nc1c(-c2ccccc2)sc2ccc3ccccc3[n+]12.O=S(=O)([O-])c1ccccc1	-58.3%
Cc1ccccc1NC(=S)N(CCCN1CCC(C)CC1)Cc1ccco1	-47.9%
CCOC(=O)C1CCCN(C(=O)CCCn2nnnc2CN2CCC(C)CC2)C1 (stereo not drawn)	-8.13%
COc1ccc(N2CCOCC2)c(NC(=O)c2ccco2)c1	-73.1%
CCN(CC)CCNC(=O)c1ccc(NC(=O)Cc2ccsc2)cc1	15.6%
CN(C(=O)c1ccccc1OCc1ccc(Cl)cc1)c1ccccc1	-7.03%
Clc1ccc(-n2nnnc2-c2cnc3ccccc3c2-c2ccccc2)cc1	1.26%
CC(C)=CCN1CCN(Cc2nc(C(C)C)cs2)CC1CCO (stereo not drawn)	-12.9%
COc1ccc(NC(=S)N2CCC(C(=O)c3ccc(C)cc3)CC2)c(OC)c1	24.7%
CN(Cc1ccc(F)cc1)Cc1nc(-c2cnccn2)no1	13.7%
CC1(C(=O)OCC(=O)Nc2cccc(S(=O)(=O)NC3=NCCCCC3)c2)CC1(Cl)Cl (stereo not drawn)	10.7%
Cc1ccc(OCc2n[nH]c(=S)n2C2CCCCC2)cc1	21%
O=C(Nc1ccccc1Cl)OC1CN2CCC1CC2 (stereo not drawn)	-32.9%

From publication PMC4336329 (PLoS ONE, 2015)
